The list is not random: actives were taken first. Their share in the collection is about 1.4%.
E coli Lon inh: inhibits E. coli Lon protease. AID 602123. hit rate 0.42% among 360,000. inhibition, % at 7.94 µM. purified E. coli Lon protease, fluorescence polarization; in the data active means inhibition above about 13%, passing the limit was not always enough;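 further: 0% = enzyme with probe and DMSO and 100% = no enzyme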
MCL1 BIM primary: disrupts human MCL1 binding to BIM-BH3 peptide. hit rate 0.68% among 320,000. Q07820. GST-MCL1 / FITC-Bim-BH3 fluorescence polarization. inhibition, % at 10.9 µM;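 active means inhibition above the mean inhibition of all tested compounds plus 3 SD, set per campaign, cut at about 40% in these data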;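 further: 0% = DMSO wells and 100% = unlabeled Bim-BH3 peptide control; higher means more loss of mP so more displacement of Bim peptide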
Target sequence (Q07820 whole entry, looked up): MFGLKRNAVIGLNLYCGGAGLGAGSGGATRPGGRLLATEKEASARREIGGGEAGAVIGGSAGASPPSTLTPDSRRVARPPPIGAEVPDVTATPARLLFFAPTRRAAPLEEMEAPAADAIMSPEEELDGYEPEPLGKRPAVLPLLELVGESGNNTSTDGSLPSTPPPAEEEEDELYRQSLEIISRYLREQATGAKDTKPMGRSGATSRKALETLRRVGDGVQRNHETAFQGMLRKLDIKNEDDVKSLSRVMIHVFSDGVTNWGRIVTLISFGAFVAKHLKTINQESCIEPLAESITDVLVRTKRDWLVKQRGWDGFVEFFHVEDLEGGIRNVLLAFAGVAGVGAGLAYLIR
GLD-1 RNA inh: GLD-1-TGE RNA interaction inhibition (C. elegans); inhibition, % at 5.96 µM; Q17339; AID 2280; hit rate 0.44% among 320,000; purified GLD-1 + fluorescein TGE RNA, fluorescence polarization;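 active means percent inhibition above a per-plate cutoff, the plate mean of test compounds plus 3 SD, cut at about 30% in these data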;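 further: 0% = DMSO wells with GLD-1 and probe and 100% = wells lacking GLD-1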
MEX-5 binding: C. elegans MEX-5 TCR-2 RNA binding activity | activity score (negative = inhibition of binding), % at 10 µM | MEX-5/FITC-TCR2 RNA binding, fluorescence polarization; stronger effect = lower value | hit rate 0.38% among 300,000 | Q9XUB2;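 active means inhibition past about -25% in most replicates, and total fluorescence under double the plate's negative control median, limit read from the data; inconclusive means replicates evenly split on the limit, or fluorescence at least double controls; inactive means too little inhibition in most replicates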;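 further: 0% = DMSO and -100% = 5 µM competing unlabeled TCR2 RNA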
BCLXL inh: blocks human Bcl-xL binding to Bim BH3 peptide; GST-Bcl-xL / FITC-Bim BH3 peptide fluorescence polarization; inhibition, % at 10.9 µM; AID 2129; Q07817; hit rate 0.7% among 320,000;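 active means inhibition above the mean of all tested compounds plus 3 SD, cutoff set per campaign, cut at about 30% in these data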;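 further: 0% = DMSO wells and 100% = unlabeled Bim-BH3 peptide competitor; inhibitors lower millipolarization by displacing the labeled peptide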
Target sequence (Q07817 whole entry, looked up): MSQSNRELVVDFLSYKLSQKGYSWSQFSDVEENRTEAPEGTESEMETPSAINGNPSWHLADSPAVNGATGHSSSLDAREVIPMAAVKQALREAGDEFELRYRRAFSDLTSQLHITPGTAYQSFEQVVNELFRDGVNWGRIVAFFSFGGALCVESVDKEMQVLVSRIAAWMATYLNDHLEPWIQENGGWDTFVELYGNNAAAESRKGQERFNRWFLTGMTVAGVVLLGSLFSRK
E coli Lon conf: E. coli Lon inhibition confirmation. shares compounds with E coli Lon inh. purified E. coli Lon, fluorescence polarization. inhibition, % at 7.94 µM. hit rate 31% among 1,400. AID 602230; in the data active means inhibition above about 16%;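 further: 0% = enzyme with probe and DMSO and 100% = no enzyme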
Numbers without * were called inactive; ? = inconclusive; / = not tested or not shown; + = active, no number.

SMILES | E coli Lon inh | MCL1 BIM primary | GLD-1 RNA inh | MEX-5 binding | BCLXL inh | E coli Lon conf
CC(=O)N(C(C)=O)N1C(=O)c2cccc3c(N4CCOCC4)ccc(c23)C1=O | 39.2* | 27.7 | 33.4* | ? | 42.8* | 21.0*
O=C(NC(=S)Nc1ccc2c(c1)OCCO2)c1ccccc1F | 36.5* | 2.8 | -1.5 | -0.9 | 5.8 | -2.6
COc1ccc(C=NOCC(=O)OCC(=O)Nc2ccc(OC)cc2)cc1 | 49.7* | / | 2.5 | / | / | 21.2*
C(=Cc1cnc2ccccc2n1)c1ccc2c(c1)OCO2 | 96.0* | / | / | / | / | -16.8
Cc1nn(-c2ccccc2)c2[nH]c(=O)c(CNc3ccc4c(c3)OCCO4)cc12 | 21.1* | 2.6 | -4.2 | -3.7 | 7.9 | 43.5*
Cc1ccc(CNc2ccc(O)cc2)cc1 | 19.8* | / | / | -1.9 | / | -24.5
COc1ccc(OC)c(CN2CCN(c3ccccc3OC)CC2)c1 | 16.8* | 8.3 | -0.9 | -0.2 | 5.2 | 3.6
O=C(O)CN1C(=O)C(=O)N(Cc2ccc(Cl)cc2Cl)C1=O | 18.2* | -8.7 | 0.7 | -0.6 | 3.9 | 16.8*
CC(NC(=O)NC(=O)c1ccc(F)cc1)C1CC1 (stereo unspecified) | 26.5* | / | 1.9 | / | / | -3.6
CC(C)C(=O)N1CCCC1(C)C(=O)N(C)Cc1cccc2ccccc12 (stereo unspecified) | -2.7 | / | / | / | / | /
CC(NC(=O)c1ccccc1Cl)C1CC2CCC1C2 (stereo unspecified) | 17.4* | 3.8 | -0.1 | -0.7 | 0.8 | -3.5
S=c1[nH]nc(-c2ccc3ccccc3n2)n1-c1ccc2ncccc2c1 | 20.4* | 4.5 | -4.9 | 1.1 | -12.7 | 9.2
O=C(NCC1CCCN1S(=O)(=O)c1cccs1)C(=O)Nc1ccccc1Cl (stereo unspecified) | 21.7* | 9.2 | -1.1 | 3.7 | 11.2 | -15.0
COc1ccc(N2C(=O)C3CCCN3C2c2ccccc2)cc1 (stereo unspecified) | 16.2* | 4.9 | 4.0 | 0.1 | 1.4 | -7.7
COc1cc(NC(C)CCCNC(C)C)c2ncccc2c1OC (stereo unspecified) | 30.0* | / | / | / | / | 14.1
O=C(NCCCN1CCCC1)Nc1ccccc1[N+](=O)[O-] | 16.4* | 7.9 | -3.0 | -1.2 | 0.8 | 9.1
COc1cccc(/C(C)=N/Nc2ccc(S(=O)(=O)N3CCCCC3)cn2)c1 | 21.8* | 2.8 | 7.1 | / | 6.4 | 3.6
Cc1ccc2cccc(OCc3ccccc3)c2n1 | -0.9 | 0.2 | -2.6 | -0.6 | 0.9 | /
COc1ccc2nc3ccccc3[n+]([O-])c2c1 | 193.9* | / | / | / | / | 138.3*
COc1ccc(S(=O)(=O)N2CCN(C(=O)CNC(=O)c3ccc4c(c3)OCO4)CC2)cc1 | 53.1* | -3.9 | -3.2 | -7.4 | 0.7 | -6.6
COc1cccc(C=C(C(C)=O)C(=O)c2ccccc2)c1 | 2.2 | / | / | / | / | /
CN1c2cccc3cccc(c23)N(C)C1(C)C | 10.2 | 7.3 | -5.6 | 1.0 | 10.4 | /
Cc1cc(Br)cn2c(Cc3ccsc3)c(-c3ccc(Cl)cc3)nc12 | 17.2* | / | / | / | / | 30.5*
O=C1/C(=C/c2ccc([N+](=O)[O-])cc2)Oc2cc(O)ccc21 | -9.4 | / | / | 0.1 | / | /
CCOCCCn1c(SCC(=O)Nc2ccc(OC)cc2)nc2ccccc2c1=O | 14.0 | 2.7 | -4.4 | 0.2 | 5.4 | /
SMILES | E coli Lon inh | MCL1 BIM primary | GLD-1 RNA inh | MEX-5 binding | BCLXL inh | E coli Lon conf
Cc1cc(O)ccc1-c1ccc2nncn2c1 | -5.1 | / | / | / | / | /
O=C1CCCC(O)=C1N=Nc1ccc2c(c1)OCO2 | -22.1 | -7.7 | -9.5 | 7.3 | -6.3 | /
Cn1c(O)c(N=NC(=O)CNC(=O)c2cccnc2)c2ccccc21 | 18.6* | 8.0 | 4.5 | -3.8 | 2.7 | 2.9
O=c1oc2ccccc2cc1-c1nc2ccccc2o1 | -1.0 | -3.5 | 7.3 | / | -0.8 | /
COc1ccc(C2N(c3ccc(OC)cc3)C(=O)C3CCCN32)cc1 (stereo unspecified) | 5.9 | 3.6 | 7.2 | -2.4 | 0.6 | /
COc1ccc(N2CCN(C(=O)CN3C(=O)c4ccccc4S3(=O)=O)CC2)cc1 | 19.8* | -2.9 | 0.7 | -1.4 | 5.2 | -7.5
CC1(C(=O)NCc2cccs2)CCN1C(=O)Cc1ccc(Cl)cc1Cl (stereo unspecified) | -10.9 | / | / | / | / | /
O=C(NCCN1CCOCC1)c1cc(S(=O)(=O)NCCCN2CCCC2=O)ccc1Cl | 40.1* | 10.8 | -1.4 | -1.6 | 5.2 | 9.9
O=C(CN1CCCCCC1)N/N=C/c1ccc(Cl)c(Cl)c1 | -2.5 | 1.6 | 1.1 | -0.9 | 0.4 | /
CC1(C(=O)Nc2ccc3c(c2)OCO3)CCN1C(=O)CC1CC1 (stereo unspecified) | 0.8 | / | / | / | / | /
Cn1c(=O)c2nc(SCc3ccccc3)n(C)c2n(C)c1=O | 2.7 | / | / | / | / | /
Cc1ccc2[nH]c3ccccc3c(=O)c2c1 | -4.4 | 3.3 | 3.1 | -2.6 | 9.0 | /
COc1ccc(NC(=O)/C=C/c2ccc(Br)o2)cn1 | -5.7 | 9.4 | 3.9 | -1.1 | 15.1 | /
COc1ccc(CCN2C(=O)CCC2(C)c2nnnn2-c2c(C)cccc2C)cc1OC (stereo unspecified) | 3.1 | / | / | / | / | /
Cc1cc(C)cc(C(=O)Nc2ccncc2)c1 | 18.9* | -6.2 | -9.4 | 2.8 | -6.8 | -5.3
O=C(N/N=C/C(Br)=C/c1ccccc1)c1cnccn1 | 14.8 | 3.5 | 4.9 | -0.6 | -1.1 | /
COc1ccc(OC)c(CN2CCCCCC2)c1 | 20.6* | 8.3 | 7.6 | -1.9 | 0.0 | 121.0*
CCCN1CCN(C(=O)CCn2c(=O)c3cccn3c3cccnc32)CC1 | 13.7 | 3.4 | -0.5 | 0.9 | 2.2 | /
O=C(Nc1ccc(OCC(=O)N2CCOCC2)cc1)c1ccccc1Cl | 21.9* | 3.7 | 3.2 | 0.8 | 2.8 | -0.3
O=C(O)c1cccc(CN2C(=O)c3ccccc3C2=O)c1 | 5.1 | -3.2 | -4.7 | 0.1 | 3.9 | /
Clc1ccccc1-c1ccc2nccn2c1 | 3.9 | / | / | / | / | /
Cn1sccc1=O | 4.5 | 8.7 | 7.5 | / | 7.7 | /
C[C@H]1CN([C@@H](C)CO)C(=O)CCCn2nncc2CO[C@H]1CN(C)C(=O)NC1CCCCC1 | 12.6* | / | / | / | / | -2.6
Cc1ccc(S(=O)(=O)n2cc(-c3ccccc3)c(N)n2)cc1 | 15.0* | 0.6 | 10.9 | / | -1.9 | -1.7
CCCNC(=O)C1(C)CCN(C(=O)c2cc(C(C)(C)C)nn2C)C1 (stereo unspecified) | -0.4 | / | / | / | / | /

Source: PubChem BioAssay (several laboratories)
